These molecules were tested on KIT-autoinhibited. Conditions: concentration: 1 μM, replicates: in singlicate; n = 1.
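Further: KINOMEscan kinase panel screen.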

| SMILES | %Inh |
| --- | --- |
| CCn1c(-c2ccoc2)nc2cnccc21 [SB-733887] | 61% |
| Nc1nc(-c2ccccc2F)c(-c2ccnc3ccccc23)s1 [GW560459] | 0% |
| COc1cc(Nc2ccnc3ccc(C(F)(F)F)cc23)cc(OC)c1OC [GW577382] | 0% |
| COC(=O)c1c(-c2ccccc2)c2cc(Br)ccc2c(=O)n1Cc1ccc(S(C)(=O)=O)cc1 | 6% |
| O=C(Nc1n[nH]c2nc(-c3ccccc3)c(Cl)cc12)C1CC1 [SB-734909] | 0% |
| Nc1nc(N)c2nc(-c3ccccc3)[nH]c2n1 [SKF-12778] | 5% |
| Cc1c(Cn2c(C)nn3c(=O)cc(N4CCO[C@H](C)C4)nc23)cccc1C(F)(F)F [GSK2373690] | 0% |
| COc1cccc(C2=C(Nc3cccc(C(=O)O)c3)C(=O)NC2=O)c1 [SB-390770] | 0% |
| CCCNC(=O)Nc1ccc(Oc2ncnc3ccn(C)c23)cc1 | 3% |
| Cc1ccc(-c2ccc3c(ccc4sc5c(c43)NC[C@@H](C)N=C5N(C)C)n2)cn1 | 0% |
| CN1C(=O)C(Nc2cc(Cl)c(O)c(Cl)c2)=C(c2ccc(Cl)cc2)C1=O [SB-404321] | 26% |
| COc1cc(Nc2nccc(N3CCC(NC(=O)C4COc5ccccc5O4)C3)n2)cc(OC)c1OC (stereo not shown) [GSK1379761] | 0% |
| COc1ccc(-c2coc3ccc(-c4nnc(SCc5cccc(C#N)c5)o4)cc23)cc1 | 1% |
| COc1cc(Nc2nccc(N3CCC(NC(=O)C(C)c4ccc(Cl)cc4)C3)n2)cc(OC)c1OC (stereo not shown) [GSK1379757] | 0% |
| COC(=O)c1c(-c2ccccc2)c2cc(Br)ccc2c(=O)n1Cc1ccc(NC(=O)CCC(=O)O)cc1 | 1% |
| COc1cccc(-n2cnc3c(N)ncnc32)c1 [SKF-97416] | 23% |
| O=C(NCc1cccs1)c1cc(C(=O)c2c(Cl)cccc2Cl)c[nH]1 [GW823670] | 4% |
| C[C@@H]1CC[C@H](C(=O)NC2CCCCC2)CN1c1cc(-c2ccc3c(N)n[nH]c3c2)nc(N)n1 [GSK2291363] | 10% |
| Cc1nnc(-c2ccc3ncn(-c4ccc(S(C)=O)cc4)c3c2)o1 (stereo not shown) | 0% |

| SMILES | %Inh |
| --- | --- |
| O=C1NC(=O)C(c2ccccc2)=C1Nc1cccc(O)c1 [SB-390534] | 0% |
| COc1ccc(-c2cc3c(C)nc(N)nc3n([C@H]3CC[C@H](OCCO)CC3)c2=O)cn1 | 0% |
| Cc1nnc(-c2ccc(C)c(-c3ccc(C(=O)O)cc3)c2)o1 [GW608005] | 0% |
| Cc1cccc(-c2cc(-c3c[nH]nc3-c3ccccn3)ccn2)c1 [GW679395] | 0% |
| Nc1ncnc2c1ncn2-c1ccc(Cl)cc1 [AH2635] | 0% |
| Cl.NS(=O)(=O)c1cccc(Nc2cc(-c3ccc(F)cc3)n[nH]2)c1 [GW824645] | 35% |
| Fc1cccc(CSc2nnc(-c3ccc4c(c3)CCO4)o2)c1 | 6% |
| CCC(=O)c1c(-c2ccccc2)c2cc(Cl)ccc2c(=O)n1Cc1cc(S(C)(=O)=O)n(CC(N)=O)n1 | 4% |
| FC(F)(F)c1ccc(-c2ncn(CCCN3CCOCC3)c2-c2ccncc2)cc1 [SB-217780] | 0% |
| Cc1ccc(Oc2ccc(Nc3ncnc4cc[nH]c34)cc2C)cn1 | 12% |
| Cc1cccc(-c2nc(Nc3ccc4c(cnn4C)c3)c3ccccc3n2)n1 [GW876731] | 0% |
| O=C(NCCNc1ccnc(Nc2ccc(F)cc2)n1)Nc1ccc2c(c1)OCO2 [GSK1379882] | 0% |
| Nc1ncnc2c1ncn2-c1cccc(F)c1 [SKF-97560] | 25% |
| Cc1nc(N(C)[C@H]2CN(C(=O)CC#N)CC[C@H]2C)c2cc[nH]c2n1 | 0% |
| CCC(=O)c1c(-c2ccccc2)c2cc(Cl)ccc2c(=O)n1Cc1ccc(C(=O)O)cc1 | 0% |
| COc1cc2ncn(-c3cc(OCCCc4ccccc4)c(C(N)=O)s3)c2cc1OC [GSK205189] | 0% |
| CCCC(=O)Nc1n[nH]c2ncc(-c3cccc4ccccc34)cc12 [SB-642057] | 0% |
| CN(C)c1cc(-c2ccc3c(N)n[nH]c3c2)nc(N)n1 [GSK2219329] | 81% |

From PMC5540273 (PLoS ONE, 2017)
